Results filed as inconclusive are left out. The source made the active and inactive calls. Rule for the calls, unless noted: active = hit-call score of the fitted dose curve at least 0.9, where 1 is the maximum; inconclusive = response in the unintended direction; inactive = score below 0.9.
Tests used:
TIMP1, TIMP1 (gene 7076) = experiment: LTEA_HepaRG_TIMP1: Life Technologies and Expression Analysis (LTEA) Assay for TIMP1 using HepaRG (AID 2283534; active = hit-call score of the fitted dose curve at least 0.9, where 1 is the maximum; inactive = score below 0.9); conditions: mRNA level, 48 h; actives raise or lower the signal
In short: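 Readout is TIMP1 mRNA level measured by qRT-PCR and normalized to three housekeeping genes. Human HepaRG cells were treated for 48 h in duplicate at eight concentrations up to 100 uM (0.5% DMSO); gain or loss fitted against DMSO.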

[1] = read-out: Thyroid Hormone Responsive (THRSP), THRSP (gene 7069); experiment: LTEA_HepaRG_THRSP: Life Technologies and Expression Analysis (LTEA) Assay for Thyroid Hormone Responsive (THRSP) using HepaRG (AID 2283536; active = hit-call score of the fitted dose curve at least 0.9, where 1 is the maximum; inactive = score below 0.9); conditions: mRNA level, 48 h; actives raise or lower the signal
In short: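 qRT-PCR read-out (Fluidigm TaqMan), housekeeping-normalized (ACTB/GAPDH/POLR2A). HepaRG, 48 h chemical exposure, 8-pt half-log series from 100 uM in 0.5% DMSO, duplicates. Bidirectional curve fit vs 0.5% DMSO baseline.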

[2] = read-out: Cellular tumor antigen p53 (Homo sapiens) (UniProt P04637); experiment: LTEA_HepaRG_TP53: Life Technologies and Expression Analysis (LTEA) Assay for Tumor Protein P53 (TP53) using HepaRG (AID 2283537; active = hit-call score of the fitted dose curve at least 0.9, where 1 is the maximum; inactive = score below 0.9); conditions: mRNA level, 48 h; actives raise or lower the signal
In short: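 Differentiated HepaRG cells in serum-free induction medium exposed 48 h in duplicate to 8 half-log concentrations, top 100 uM, 0.5% DMSO. TP53 mRNA by TaqMan qRT-PCR (Fluidigm), normalized to ACTB, GAPDH, POLR2A; fitted bidirectionally versus DMSO.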

[3] = read-out: UDP glucuronosyltransferase (UGT1A6), UGT1A6 (gene 54578); experiment: LTEA_HepaRG_UGT1A6: Life Technologies and Expression Analysis (LTEA) Assay for UDP glucuronosyltransferase (UGT1A6) using HepaRG (AID 2283539; active = hit-call score of the fitted dose curve at least 0.9, where 1 is the maximum; inactive = score below 0.9); conditions: mRNA level, 48 h; actives raise or lower the signal
In short: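 HepaRG, 48 h post-plating switch to serum-free induction medium; chemical 48 h, 100 uM top, half-log x8, duplicate, 0.5% DMSO. Phenobarbital 1mM induction control. UGT1A6 mRNA by TaqMan qRT-PCR; gain/loss fit vs DMSO.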

[4] = read-out: X-box binding protein 1 (XBP1), XBP1 (gene 7494); experiment: LTEA_HepaRG_XBP1: Life Technologies and Expression Analysis (LTEA) Assay for X-box binding protein 1 (XBP1) using HepaRG (AID 2283540; active = hit-call score of the fitted dose curve at least 0.9, where 1 is the maximum; inactive = score below 0.9); conditions: mRNA level, 48 h; actives raise or lower the signal
In short: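 Transcript levels of XBP1, measured by qRT-PCR and normalised to three housekeeping genes, were fitted bidirectionally relative to 0.5% DMSO controls. Human HepaRG cells received eight-point half-log dilutions from 100 uM for 48 h.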

[5] = LTEA_HepaRG_LDH_cytotoxicity: Cytotoxicity Assessment in the Life Technologies and Expression Analysis (LTEA) Assay (AID 2283563);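 for AC50: LDH activity released into spent culture medium as a marker of cell death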
In short: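 Cells were thawed and plated for 48 h. Medium was then replaced with serum-free induction medium. Chemicals (8 half-log points, maximum 100 uM, 0.5% DMSO) were added in duplicate for 48 h, after which spent medium was assayed for LDH.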

[6] = TOX21_p53_BLA_p2_viability: Viability Assessment in the Tox21 HCT-116 p53 Agonism Beta-lactamase Assay, Phase 2 (AID 2283591);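 note: compound exposure lasted 16 h at 37 °C; actives lower the ATP signal meaning cytotoxicity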
In short: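 HCT116 p53-bla cells, 4000/well, dosed after 5 h plating (217-fold dilution of DMSO stocks) and incubated 16 h at 37C. Viability taken as cellular ATP by CellTiter-Glo luminescence after 30 min RT; signal loss marks cytotoxicity.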

[7] = target: Cellular tumor antigen p53 (Homo sapiens) (UniProt P04637); experiment: TOX21_p53_BLA_p2_ratio: Tox21 HCT-116 p53 Agonism Beta-lactamase Assay, Ratio, Phase 2 (AID 2283592)
Cellular tumor antigen p53 (Homo sapiens), sequence (P04637 whole entry, looked up): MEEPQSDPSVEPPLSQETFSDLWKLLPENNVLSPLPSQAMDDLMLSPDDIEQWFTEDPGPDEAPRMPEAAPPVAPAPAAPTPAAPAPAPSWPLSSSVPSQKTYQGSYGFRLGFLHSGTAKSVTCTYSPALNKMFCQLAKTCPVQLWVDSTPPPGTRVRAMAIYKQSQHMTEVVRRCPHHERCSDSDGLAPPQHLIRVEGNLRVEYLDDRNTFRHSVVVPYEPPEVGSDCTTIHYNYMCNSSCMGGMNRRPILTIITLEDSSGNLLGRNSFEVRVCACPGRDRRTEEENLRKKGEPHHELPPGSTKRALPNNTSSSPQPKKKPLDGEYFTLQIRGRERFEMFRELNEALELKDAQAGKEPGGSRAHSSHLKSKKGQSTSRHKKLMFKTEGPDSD
In short: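 Plated HCT116 p53-bla cells (4000/well) received compound after 5 h, then 16 h at 37C/5% CO2. CCF4-AM added, 2 h RT. Ratio of 460 to 530 nm emission taken as the p53 reporter signal.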

[8] = TOX21_p53_BLA_p3_viability: Viability Assessment in the Tox21 HCT-116 p53 Agonism Beta-lactamase Assay, Phase 3 (AID 2283593);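 note: cells exposed to compound for 16 h before reading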
In short: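 HCT116 cells, 4000/well, dosed 5 h after plating by pin transfer (217-fold dilution from DMSO stock) and incubated 16 h at 37C, 5% CO2. Viability read as ATP luminescence with CellTiter-Glo after 30 min at room temperature.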

[9] = target: Cellular tumor antigen p53 (Homo sapiens) (UniProt P04637); experiment: TOX21_p53_BLA_p3_ratio: Tox21 HCT-116 p53 Agonism Beta-lactamase Assay, Ratio, Phase 3 (AID 2283596)
In short: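 Cells were seeded at 4000/well, rested 5 h at 37C, then dosed with DMSO compound solutions (217-fold dilution) for 16 h. CCF4-AM substrate was loaded for 2 h at room temperature, and the 460/530 nm emission ratio was fitted for gain of signal versus DMSO.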

[10] = TOX21_p53_BLA_p4_viability: Viability Assessment in the Tox21 HCT-116 p53 Agonism Beta-lactamase Assay, Phase 4 (AID 2283597);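 note: hits lower the luminescence signal meaning cytotoxicity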
In short: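 Readout: ATP luminescence (CellTiter-Glo), measured 30 min after reagent addition at RT. The reagent followed a 2 h CCF4-AM incubation, and the cells had been exposed to compound for 16 h at 37C.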

[11] = target: Cellular tumor antigen p53 (Homo sapiens) (UniProt P04637); experiment: TOX21_p53_BLA_p5_ratio: Tox21 HCT-116 p53 Agonism Beta-lactamase Assay, Ratio, Phase 5 (AID 2283599)
In short: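 HCT-116 p53-bla cells (4000/well) plated 5 h, dosed with compound (217-fold DMSO dilution) for 16 h at 37 C; CCF4-AM substrate 2 h at room temperature. Activity is the 460/530 nm emission ratio (405 nm excitation), fitted in gain-of-signal direction versus DMSO.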

[12] = target: Cellular tumor antigen p53 (Homo sapiens) (UniProt P04637); experiment: TOX21_p53_BLA_p4_ratio: Tox21 HCT-116 p53 Agonism Beta-lactamase Assay, Ratio, Phase 4 (AID 2283601)
In short: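 HCT-116 p53 beta-lactamase reporter cells (4000/well) preincubated 5 h, then compound (217-fold dilution of DMSO stock) for 16 h at 37C. CCF4-AM substrate added 2 h at room temperature; 460/530 nm emission ratio fitted upward versus DMSO.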

[13] = Tanguay_ZF_120hpf_MORT_legacy: (Legacy) Oregon State University Tanguay Lab 120 Hour Post-fertilization zebrafish Assay for Mortality (AID 2283633);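 for AC50: fitted as increase in binary mortality versus DMSO negative control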
In short: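 5D WT zebrafish, chorion removed 4 hpf; 1 embryo/well from 6 hpf; static exposure to 120 hpf, 28C, dark, sealed. Final DMSO 0.64%. Readout: binary mortality, brightfield, 24 + 120 hpf; DMSO as negative control.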

[14] = Tanguay_ZF_120hpf_YSE_legacy: (Legacy) Oregon State University Tanguay Lab 120 Hour Post-fertilization zebrafish Assay for Yolk Sac Edema (AID 2283634);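 for AC50: actives raise the incidence of yolk sac edema above the DMSO baseline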
In short: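 Dechorionate (pronase, 4 hpf) → place one 6 hpf embryo per well → static compound exposure, sealed and foil-covered, 28C, to 120 hpf → record yolk sac edema as present or absent. Final DMSO 0.64%.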

[15] = Tanguay_ZF_120hpf_AXIS_legacy: (Legacy) Oregon State University Tanguay Lab 120 Hour Post-fertilization zebrafish Assay for Body Axis Malformation (AID 2283635);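 for AC50: potency for an increased fraction of larvae scored with body axis malformation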
In short: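 Chorion is removed with pronase at 4 hpf, then single 6 hpf embryos are dosed (final DMSO 0.64%) and held statically at 28C in sealed, foil-covered plates. At 120 hpf body axis malformation is recorded as present or absent.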

[16] = Tanguay_ZF_120hpf_EYE_legacy: (Legacy) Oregon State University Tanguay Lab 120 Hour Post-fertilization zebrafish Assay for Eye Malformation (AID 2283636);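 note: binary presence or absence of eye malformation scored by brightfield in 120 hpf larvae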
In short: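 5D wild-type embryos, pronase-dechorionated at 4 hpf; static exposure 6–120 hpf, 28C, dark; DMSO 0.64% final; 5uM trimethyltin chloride positive control. Binary eye-defect scoring at 120 hpf; dead embryos not scored.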

[17] = read-out: Tumor necrosis factor receptor 1 (TNFRSF1A), TNFRSF1A (gene 7132); experiment: LTEA_HepaRG_TNFRSF1A: Life Technologies and Expression Analysis (LTEA) Assay for Tumor necrosis factor receptor 1 (TNFRSF1A) using HepaRG (AID 2283535; active = hit-call score of the fitted dose curve at least 0.9, where 1 is the maximum; inactive = score below 0.9); conditions: mRNA level, 48 h; actives raise or lower the signal
In short: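 Read-out is TNFRSF1A transcript level by TaqMan qRT-PCR, normalized to three housekeeping genes, scored as gain or loss of signal versus 0.5% DMSO. Human HepaRG cells received test chemicals for 48 h at up to 100 uM (half-log series).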

[18] = TOX21_p53_BLA_p5_viability: Viability Assessment in the Tox21 HCT-116 p53 Agonism Beta-lactamase Assay, Phase 5 (AID 2283600)
In short: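 Workflow: seed 4000 cells per well, wait 5 h, add compounds (DMSO, 217-fold dilution), incubate 16 h, load CCF4-AM 2 h, add CellTiter-Glo, read luminescence after 30 min.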

[19] = read-out: UDP glucuronosyltransferase (UGT1A1), UGT1A1 (gene 54658); experiment: LTEA_HepaRG_UGT1A1: Life Technologies and Expression Analysis (LTEA) Assay for UDP glucuronosyltransferase (UGT1A1) using HepaRG (AID 2283538; active = hit-call score of the fitted dose curve at least 0.9, where 1 is the maximum; inactive = score below 0.9); conditions: mRNA level, 48 h; actives raise or lower the signal
In short: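 Cells are plated, cultured 48 h, switched to serum-free induction medium, then dosed 48 h at eight concentrations (max 100 uM, 0.5% DMSO). RNA is isolated and UGT1A1 expression measured by qRT-PCR; changes versus DMSO are fitted in both directions.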

Measured: AC50

COP(=O)(NC(C)=O)SC (stereo not given)
not listed: [17] | [18] | [19]
inactive: all other assays above

CC(C1CC1)C(O)(Cn1cncn1)c1ccc(Cl)cc1 (stereo not given)
active: [1] 28.1 µM | [14] 36.3 µM | [15] 24.8 µM | [16] 9.92 µM
not listed: [4] | [7] | [11] | [19]
inactive: all other assays above

CC1(C(=O)Nc2ccc(O)c(Cl)c2Cl)CCCCC1
not listed: [17]
inactive: all other assays above

CCCCOC(=O)c1ccccc1C(=O)O
not listed: [8] | [12] | [19]
inactive: all other assays above

C=C(C)[C@H]1Cc2c(ccc3c2O[C@@H]2COc4cc(OC)c(OC)cc4[C@@H]2C3=O)O1
inactive: [4] | [14] | [15] | [16]
active: TIMP1, TIMP1 (gene 7076) 11.1 µM | [17] 50 µM | [1] 1.36 µM | [19] 23.7 µM | [3] 23.4 µM | [5] 6.74 µM | [13] 0.347 µM

CCOP(=S)(Oc1cnc(C(C)(C)C)nc1)OC(C)C (stereo not given)
active: [1] 68.5 µM | [4] 50 µM
not listed: [6] | [8] | [9] | [11] | [19]
inactive: all other assays above

Source: PubChem BioAssay (EPA / NIEHS)
